Most compounds without a hit are left out; they make up all but 3% or so of the library.
JMJD2E inh: JMJD2E (human) inhibition | B2RXH2 | JMJD2E catalytic domain, FDH-coupled NADH fluorescence (FDH is formaldehyde dehydrogenase) | Potency, µM (doses to about 57.1 µM), inactives show at the top dose activity change, negative = inhibition, most hits filed as inhibitors | actives 1.6% (n = 230,000) | AID 2147; active = well fitted inhibition curve with a large enough effect, not every such curve was filed as active; inconclusive = small, poorly fitted or top-dose-only effect, or another doubt; inactive = no such curve, though single readings can be large or run the other way;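 also: potency is read from the fitted curve at half-maximal effect; 0% = wells with enzyme and -100% = buffer wells without enzyme; nearly all actives have a fitted effect of over 50% in size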
Target sequence (B2RXH2 1-337 limits assumed): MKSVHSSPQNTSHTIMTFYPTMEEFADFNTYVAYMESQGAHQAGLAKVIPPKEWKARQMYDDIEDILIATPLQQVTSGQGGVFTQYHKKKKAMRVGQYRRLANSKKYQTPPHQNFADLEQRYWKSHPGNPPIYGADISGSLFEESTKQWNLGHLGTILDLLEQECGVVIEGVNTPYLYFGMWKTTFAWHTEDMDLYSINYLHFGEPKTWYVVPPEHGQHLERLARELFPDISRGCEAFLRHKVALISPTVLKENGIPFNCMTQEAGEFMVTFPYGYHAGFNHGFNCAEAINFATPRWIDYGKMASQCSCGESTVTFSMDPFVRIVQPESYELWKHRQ
Tau fluor cs: counter-screen for tau fibril formation inhibitors; actives 0.93% (n = 280,000); tau K18 P301L Alexa594 fluorescence, heparin fibrillization; Potency, µM (highest dose often 57.7 µM), inactives show at the top dose activity change, negative = decrease; also: potency is read from the fitted curve at half-maximal effect; nearly all actives have a fitted effect of over 55% in size
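Human K18 P301L tau (15 uM unlabeled plus 0.24 uM Alexa 594-labeled, final) in 100 mM sodium acetate pH 7 was mixed with compound and 20 uM heparin and incubated 6 hr at 37 C.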
Tau ThT inhib: tau fibrillization inhibition (ThT binding); P10636; recombinant tau K18 P301L, heparin-induced fibrillization, ThT fluorescence; Potency, µM (series often up to 57.4 µM), for inactives: at the highest dose activity, negative = inhibition, actives largely listed as inhibitors; actives 2.1% (n = 270,000); AID 1460; also: potency is read from the fitted curve at half-maximal effect; nearly all actives have a fitted effect of over 55% in size
Target sequence (P10636 561-689 P618L limits assumed): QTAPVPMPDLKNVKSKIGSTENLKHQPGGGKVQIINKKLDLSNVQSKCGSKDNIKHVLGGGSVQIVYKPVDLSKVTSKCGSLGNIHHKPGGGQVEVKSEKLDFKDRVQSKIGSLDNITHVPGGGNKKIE
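ThT emission at 510 nm, taken 1 hr after adding 30 uM dye, quantifies aggregates formed when 20 uM heparin acts on human tau K18 P301L for 6 hr at 37 C.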
Tau fibril FP: inhibitors of human tau fibril formation; actives 0.39% (n = 280,000); K18 P301L tau heparin fibrillization, Alexa594 FP, 6 h; Potency, µM (doses to about 57.7 µM), without a hit: top-dose activity, negative = inhibition, hits mostly inhibitors; P10636; also: potency is read from the fitted curve at half-maximal effect; nearly all actives have a fitted effect of over 55% in size
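Compound effects on tau fibrillization are measured by Alexa 594 fluorescence polarization (ex 555, em 632 nm). K18 P301L tau is used at 15 uM with 0.24 uM labeled tracer, and 20 uM heparin induces aggregation over 6 hr at 37 C.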
FBPA coupling cs: coupling enzyme interference in Giardia aldolase counter-screen; coupling enzyme system counterscreen, AmpLite Red fluorescence; AID 2472; actives 0.67% (n = 290,000); activity change, negative = inhibition, % at 58.2 µM, hits read low; in the data active = activity change below about -30%
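Coupling enzymes only (glyceraldehyde-3-phosphate) + compound, at 57.5 uM final, 10 min RT; add substrate/coupling/AmpLite Red mix, 20 min RT; fluorescence ex 525/em 598 nm. Actives flag coupling-system interference.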
* hit, by the source's call; u = inconclusive; x = no result shown; ! = not active in a repeat; [ ] = another dose, or the depositor's remark. Unless noted, calls follow the shape of the dose curve; as a rule, active = well fitted curve in the direction sought with a large enough effect; inconclusive = small, poorly fitted or top-dose-only effect, or another doubt; inactive = no such curve, though single readings can be large; an effect the other way counts as inactive or inconclusive. Unless noted, % is scaled to controls: 0 for no effect and ±100 for the full control effect.

SMILES	JMJD2E inh	Tau fluor cs	Tau ThT inhib	Tau fibril FP	FBPA coupling cs
O=C1Nc2ccc3sc4ccccc4c3c2C1=O	-17.5%	u	4.47µM*	4.3%	-5.5
CCc1nnc(N/N=C/c2cc(Br)c(O)cc2O)n1N	x	x	x	x	-12.3
COc1ccc2c(c1)Cc1sc(NC(=O)c3ccccc3)nc1-2	u	u	u	-7.7%	-35.7*
CCC1c2ccc(C)n2CCN1C(=O)Nc1cc(Cl)ccc1OC (configuration not stated)	-0.3%	-27.6%	22.4µM*	u	1.6
Cc1ccccc1C1C2=C(Nc3[nH]n(-c4ccccc4)c(=O)c31)c1ccccc1C2=O (configuration not stated)	-11.2%	u	14.1µM*	-3.9%	2.5
COc1cccc(NC(=O)CCc2nc(-c3cc(OC)c(OC)c(OC)c3)no2)c1	x	u	u	-8.5%	x
Cc1nnc(C)c2c(C)n(-c3ccccc3N)c(C)c12	-5.2%	0.6%	u	0.1%	-39.7*
Cc1ccc(C)c(S(=O)(=O)c2nnn3c2nc(NCc2ccc4c(c2)OCO4)c2sccc23)c1	x	u	19.5%	-16.1%	x
CCOc1ccc(N=C2NC(=O)S/C2=C\c2ccc(N(C)C)cc2)cc1	-4.7%	u	1.12µM*	7.6%	-2.0
O=C(Nc1ccc(F)cc1F)Nc1csc2ccccc12	-6.4%	11.2µM*[quencher]	u	6.4%	-7.7
Oc1sc(C=Nc2ccccc2)c2ccccc12	-22.6%	14.1µM*[quencher]	u	-6.6%	-7.3
CCOc1cc(CNc2ccc(N3CCCCC3)cc2)cc(Br)c1OCC(=O)NC(C)(C)C	3.16µM*	-24.8%	u	-13.2%	0.7
O=C(O)c1ccc2c(c1)C(=O)/C(=C\c1ccco1)C2=O	-29.1%	u	11.2µM*	15.8µM*	1.4
CCOc1ccc(NC(=O)Cn2nc(Cc3cccnc3)c3ccccc3c2=O)cc1	x	-14.7%	-2.0%	-6.5%	x
O=C(N/N=C/c1ccccc1C(=O)O)c1cccc(S(=O)(=O)Nc2cc(Cl)ccc2Cl)c1	-2.8%	1.1%	-2.2%	3.5%	17.3
CC1=NC(=O)C(N=Nc2cccc(C(=O)O)c2)N1c1ccccc1 (configuration not stated)	0.9%	-15.1%	15.8µM*	4.5%	-2.9
CC1(C)N=C(SCc2ccc(Cl)cc2)c2ccccc2N1	x	10µM*[quencher]	u	-11.4%	x
CCN1CCN(c2cc(C)c3cc(NC(=O)/C=C/c4ccc(OCCC(C)C)cc4)ccc3n2)CC1	x	u	7.08µM*	5.1%	x
CCN(CC)C(=O)c1cccc2c1C(=O)c1ccccc1-2	-1.9%	1.1%	-0.4%	7.6%	2.5
CC1=CC(=C(C#N)c2nc3ccccc3s2)C=C(C)N1Cc1ccco1	-2.9%	3.98µM*[quencher]	-18.3%	u	-1.1
COc1ccc(N=C2NC(=O)/C(=C\C=C\c3ccco3)S2)cc1	u	u	8.91µM*	u	-1.6
O=[N+]([O-])c1ccc(O)c(C2=NNC(c3ccccc3F)C2)c1 (configuration not stated)	-14.1%	-26.0%	15.8µM*	6.2%	4.8
CN(c1ccc(O)cc1)c1nc(-c2ccccc2)cs1	-16.6%	15.8µM*[quencher]	u	u	1.3
CC1CC=CC2C1C(=O)N(Cc1ccccc1)C2c1ccc2ccccc2c1Br (configuration not stated)	x	x	x	x	-2.1
O=C(/C(=C\c1ccccc1)c1nc2ccccc2[nH]1)c1ccc(Cl)cc1	2.2%	-23.7%	22.4µM*	u	4.1
SMILES	JMJD2E inh	Tau fluor cs	Tau ThT inhib	Tau fibril FP	FBPA coupling cs
CC(/C=C1\SC(=O)N(CC(=O)Nc2cccc(O)c2)C1=O)=C\c1ccccc1	-8.3%	6.31µM*[quencher]	-27.0%	15.8µM*	0.4
CCOc1ccc(NC(=O)c2c(NCc3ccc(C)o3)sc3c2CCCCC3)cc1	x	-23.5%	22.4µM*	u	x
CS(=O)(=O)N1CCN(c2ccc(NC(=S)NC(=O)c3cccs3)cc2)CC1	1.5%	-12.6%	u	1.7%	1.5
Cc1ccc(Cl)cc1N1CCN(C(=O)c2c(C)oc3ncnc(N4CCCCC4)c23)CC1	x	-14.8%	u	u	x
CCOc1ccc(NC(=S)Nc2ccc(OCC)cc2)cc1	6.0%	-19.6%	u	10.5%	0.1
Cc1ccc(C(CC(=O)Nc2cc(C)cc(C)c2)N2Cc3ccccc3C2=O)cc1 (configuration not stated)	x	-15.6%	-3.3%	-6.4%	x
O=S(=O)(/C(=C/c1ccc(C(F)(F)F)cc1)c1nc2ccccc2[nH]1)c1ccccc1	-4.7%	-12.4%	28.2µM*	u	0.6
CCN(CC)CCNC(=O)c1ccc2c(=O)n3nc(Nc4cccc(Cl)c4C)sc3nc2c1	x	-28.3%	u	u	x
Cc1ccc(NC(=O)c2cc(S(=O)(=O)N3CCCCC3)c[nH]2)cc1N(C)C	x	-17.5%	-8.1%	2.5%	x
CC(=O)C1C(=O)c2c(cccc2[N+](=O)[O-])C1=Nc1ccc(S(N)(=O)=O)cc1 (configuration not stated)	-9.4%	u	12.6µM*	u	0.5
O=C(/C=C\Nc1ccc2c(c1)OCO2)c1ccc2c(c1)OCO2	-19.5%	-17.1%	u	8.0%	0.1
C/C(Cn1nnc([N+](=O)[O-])n1)=N\NC(=O)c1ccc(C)cc1	-9.7%	1.9%	-4.5%	4.9%	-37.8*
COc1ccccc1OCC(=O)N(Cc1ccc(N(C)C)cc1)CC1CCCO1 (configuration not stated)	x	-9.5%	-5.6%	1.5%	x
C[C@H]1Cc2c(COc3ccccc3)nc3c(c2CO1)CN(S(=O)(=O)c1ccc2c(c1)OCCN2C)CC3	5.7%[11.4 µM]	-2.7%[11.6 µM]	3.6%[11.5 µM]	10.0%[11.6 µM]	-0.2
Nc1ccc(-c2nc3c(Cl)cc(N)cc3[nH]2)cc1	u	u	20µM*	u	-5.6
Cc1ccc(NCc2cccn2-c2nnc(N3CCC(C(=O)NCc4ccc(F)cc4)CC3)s2)cc1	x	u	u	11.4%	x

Source: PubChem
